Results from paper PMC7862700, “An all-to-all approach to the identification of sequence-specific readers for epigenetic DNA modifications on cytosine”.

Experiments:
Test in all cases: DAPPL (digital affinity profiling via proximity ligation, sequencing); 10 mM Tris-HCl pH 7.5, 50 mM NaCl, 1 mM DTT, 4% glycerol, room temperature, 30 min; GST-TFs on glutathione beads, 16-mer random dsDNA library, 0.1% formaldehyde crosslink after washing; high values mean tight binding
[1] = biological target: T1, FEV (Homo sapiens, UniProt Q99581 1-238); conditions: protein: recombinant; tags: N-terminal GST; dsDNA, one strand shown
T1 sequence: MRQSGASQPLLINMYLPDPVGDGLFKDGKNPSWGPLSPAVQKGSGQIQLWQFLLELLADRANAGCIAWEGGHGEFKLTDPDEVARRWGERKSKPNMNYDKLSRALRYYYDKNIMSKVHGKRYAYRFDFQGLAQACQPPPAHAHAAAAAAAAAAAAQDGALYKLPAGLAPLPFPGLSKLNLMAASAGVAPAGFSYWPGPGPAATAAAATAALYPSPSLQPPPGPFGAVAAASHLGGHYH
Method in brief: (§1)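 Sequencing on an Illumina NextSeq500 followed washing, crosslinking with 0.1% formaldehyde, proximity ligation (BsaI/T4 ligase, 1 h, 37 °C) and PCR amplification of pools that had been incubated for 30 min at room temperature with 200 nmole of a random double-stranded 16-mer DNA library in Tris/NaCl/DTT/glycerol buffer. Each pool held DNA-barcoded human transcription factors, expressed in yeast as GST fusions and captured on glutathione beads, plus a tag-only sample. Binding signal is a hexamer's read frequency for a factor divided by its frequency in the tag-only sample.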

[2] = biological target: ETV5 (Homo sapiens, UniProt P41161 1-510); conditions: protein: recombinant; tags: N-terminal GST; dsDNA, one strand shown
Chain of ETV5 (P41161 whole entry): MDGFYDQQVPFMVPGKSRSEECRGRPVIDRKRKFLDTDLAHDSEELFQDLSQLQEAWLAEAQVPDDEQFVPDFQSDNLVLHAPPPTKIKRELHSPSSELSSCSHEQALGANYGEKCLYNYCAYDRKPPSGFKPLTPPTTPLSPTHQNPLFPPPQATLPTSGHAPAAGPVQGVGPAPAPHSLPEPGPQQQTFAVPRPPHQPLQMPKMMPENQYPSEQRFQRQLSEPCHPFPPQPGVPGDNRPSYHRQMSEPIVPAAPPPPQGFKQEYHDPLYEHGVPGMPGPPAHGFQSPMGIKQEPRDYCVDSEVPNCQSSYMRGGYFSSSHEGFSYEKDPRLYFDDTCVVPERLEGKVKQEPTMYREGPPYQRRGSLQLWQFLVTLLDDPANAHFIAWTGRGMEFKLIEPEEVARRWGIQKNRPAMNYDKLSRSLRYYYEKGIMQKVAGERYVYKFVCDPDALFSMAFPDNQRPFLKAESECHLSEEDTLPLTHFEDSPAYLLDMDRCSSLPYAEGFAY
Method in brief: as §1

[3] = biological target: HSF1 (Homo sapiens, UniProt Q00613 1-529); conditions: protein: recombinant; tags: N-terminal GST; chain copies: 3; dsDNA, one strand shown
Chain of HSF1 (Q00613 whole entry): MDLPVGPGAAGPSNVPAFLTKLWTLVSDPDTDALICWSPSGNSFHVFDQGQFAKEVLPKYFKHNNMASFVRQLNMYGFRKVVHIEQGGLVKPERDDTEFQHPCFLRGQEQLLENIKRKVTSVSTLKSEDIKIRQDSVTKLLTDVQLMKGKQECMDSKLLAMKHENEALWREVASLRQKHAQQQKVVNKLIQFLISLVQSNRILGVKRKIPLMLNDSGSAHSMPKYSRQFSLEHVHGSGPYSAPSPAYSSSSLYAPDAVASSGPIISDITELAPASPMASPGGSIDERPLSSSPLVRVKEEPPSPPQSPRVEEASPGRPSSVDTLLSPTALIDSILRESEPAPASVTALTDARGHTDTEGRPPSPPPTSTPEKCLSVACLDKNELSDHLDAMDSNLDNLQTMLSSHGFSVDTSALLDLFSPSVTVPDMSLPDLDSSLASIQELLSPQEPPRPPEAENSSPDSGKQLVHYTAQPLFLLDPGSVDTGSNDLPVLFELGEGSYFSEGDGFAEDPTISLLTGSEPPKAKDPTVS
Method in brief: as §1

[4] = biological target: T2, SPIC (Homo sapiens, UniProt Q8N5J4 1-248); conditions: protein: recombinant; tags: N-terminal GST; dsDNA, one strand shown
T2 sequence: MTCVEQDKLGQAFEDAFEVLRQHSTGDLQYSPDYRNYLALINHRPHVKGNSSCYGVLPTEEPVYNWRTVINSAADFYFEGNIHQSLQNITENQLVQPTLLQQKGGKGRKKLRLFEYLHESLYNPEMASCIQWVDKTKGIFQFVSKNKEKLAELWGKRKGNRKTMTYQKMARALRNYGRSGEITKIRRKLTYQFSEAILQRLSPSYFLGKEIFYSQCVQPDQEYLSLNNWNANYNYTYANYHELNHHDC
Method in brief: as §1

[5] = biological target: ELF4 (Homo sapiens, UniProt Q99607 1-663); conditions: protein: recombinant; tags: N-terminal GST; dsDNA, one strand shown
Chain of ELF4 (Q99607 whole entry): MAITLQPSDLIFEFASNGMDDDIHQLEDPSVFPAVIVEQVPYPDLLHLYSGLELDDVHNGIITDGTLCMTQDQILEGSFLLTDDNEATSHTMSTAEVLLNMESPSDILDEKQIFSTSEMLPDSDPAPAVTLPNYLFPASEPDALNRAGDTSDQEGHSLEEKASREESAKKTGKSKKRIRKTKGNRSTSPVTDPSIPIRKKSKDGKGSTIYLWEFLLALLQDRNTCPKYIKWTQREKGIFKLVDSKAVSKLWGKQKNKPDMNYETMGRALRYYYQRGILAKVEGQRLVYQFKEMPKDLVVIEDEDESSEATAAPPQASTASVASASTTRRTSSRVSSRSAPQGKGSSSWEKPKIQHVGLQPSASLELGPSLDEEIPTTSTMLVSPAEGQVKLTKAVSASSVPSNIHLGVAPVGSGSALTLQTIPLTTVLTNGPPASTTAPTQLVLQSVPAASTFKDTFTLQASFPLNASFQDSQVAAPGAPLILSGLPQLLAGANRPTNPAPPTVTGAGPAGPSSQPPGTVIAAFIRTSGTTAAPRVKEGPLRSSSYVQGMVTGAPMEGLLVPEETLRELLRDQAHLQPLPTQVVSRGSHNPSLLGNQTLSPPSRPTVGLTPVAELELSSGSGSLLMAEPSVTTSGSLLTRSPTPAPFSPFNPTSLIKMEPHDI
Method in brief: as §1

[6] = biological target: T3, ELK4 (Homo sapiens, UniProt P28324-2 1-405); conditions: protein: recombinant; tags: N-terminal GST; dsDNA, one strand shown
T3 sequence: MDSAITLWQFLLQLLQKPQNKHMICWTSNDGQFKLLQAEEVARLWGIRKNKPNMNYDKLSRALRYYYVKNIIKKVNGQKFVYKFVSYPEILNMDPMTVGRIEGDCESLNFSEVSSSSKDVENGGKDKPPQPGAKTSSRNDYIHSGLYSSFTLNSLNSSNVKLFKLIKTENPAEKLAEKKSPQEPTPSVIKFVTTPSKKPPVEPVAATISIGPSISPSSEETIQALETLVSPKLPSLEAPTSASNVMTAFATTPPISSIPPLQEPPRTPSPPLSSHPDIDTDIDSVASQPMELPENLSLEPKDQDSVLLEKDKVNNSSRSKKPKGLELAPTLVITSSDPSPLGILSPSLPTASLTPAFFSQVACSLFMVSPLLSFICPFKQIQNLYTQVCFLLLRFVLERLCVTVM
Method in brief: as §1

[7] = biological target: T4, ETV2 (Homo sapiens, UniProt O00321 1-342); conditions: protein: recombinant; tags: N-terminal GST; dsDNA, one strand shown
T4 sequence: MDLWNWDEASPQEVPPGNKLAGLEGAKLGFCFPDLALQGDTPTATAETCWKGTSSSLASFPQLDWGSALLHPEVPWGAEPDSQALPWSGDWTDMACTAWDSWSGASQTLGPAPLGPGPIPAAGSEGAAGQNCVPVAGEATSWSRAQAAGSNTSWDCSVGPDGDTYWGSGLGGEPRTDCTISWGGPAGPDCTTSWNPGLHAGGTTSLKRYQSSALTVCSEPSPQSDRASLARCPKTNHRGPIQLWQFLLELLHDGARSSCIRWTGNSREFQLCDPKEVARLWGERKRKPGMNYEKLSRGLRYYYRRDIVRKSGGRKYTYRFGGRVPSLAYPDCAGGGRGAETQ
Method in brief: as §1

[8] = biological target: T5, ELF3 (Homo sapiens, UniProt P78545 1-371); conditions: protein: recombinant; tags: N-terminal GST; dsDNA, one strand shown
T5 sequence: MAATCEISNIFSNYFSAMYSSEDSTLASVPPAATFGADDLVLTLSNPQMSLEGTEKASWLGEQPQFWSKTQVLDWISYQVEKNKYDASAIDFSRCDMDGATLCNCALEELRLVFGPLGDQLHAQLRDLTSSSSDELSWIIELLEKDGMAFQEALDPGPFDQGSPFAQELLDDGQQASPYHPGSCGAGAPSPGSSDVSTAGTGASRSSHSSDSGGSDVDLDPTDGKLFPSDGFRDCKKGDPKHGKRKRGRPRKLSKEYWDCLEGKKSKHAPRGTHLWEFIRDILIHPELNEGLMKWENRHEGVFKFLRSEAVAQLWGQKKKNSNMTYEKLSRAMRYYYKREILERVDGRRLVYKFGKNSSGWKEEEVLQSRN
Method in brief: as §1

[9] = biological target: CRX (Homo sapiens, UniProt O43186 1-299); conditions: protein: recombinant; tags: N-terminal GST; dsDNA, one strand shown
Chain of CRX (O43186 whole entry): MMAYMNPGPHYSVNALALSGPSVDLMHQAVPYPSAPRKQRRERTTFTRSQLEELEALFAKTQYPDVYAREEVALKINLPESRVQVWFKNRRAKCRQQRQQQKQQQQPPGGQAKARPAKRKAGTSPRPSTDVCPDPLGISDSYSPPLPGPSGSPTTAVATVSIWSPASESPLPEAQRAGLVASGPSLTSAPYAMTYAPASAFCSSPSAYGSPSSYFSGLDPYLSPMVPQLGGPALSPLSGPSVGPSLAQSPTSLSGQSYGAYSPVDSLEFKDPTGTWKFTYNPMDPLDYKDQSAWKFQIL
Method in brief: as §1

[10] = biological target: ETV1 (Homo sapiens, UniProt P50549 1-477); conditions: protein: recombinant; tags: N-terminal GST; dsDNA, one strand shown
Chain of ETV1 (P50549 whole entry): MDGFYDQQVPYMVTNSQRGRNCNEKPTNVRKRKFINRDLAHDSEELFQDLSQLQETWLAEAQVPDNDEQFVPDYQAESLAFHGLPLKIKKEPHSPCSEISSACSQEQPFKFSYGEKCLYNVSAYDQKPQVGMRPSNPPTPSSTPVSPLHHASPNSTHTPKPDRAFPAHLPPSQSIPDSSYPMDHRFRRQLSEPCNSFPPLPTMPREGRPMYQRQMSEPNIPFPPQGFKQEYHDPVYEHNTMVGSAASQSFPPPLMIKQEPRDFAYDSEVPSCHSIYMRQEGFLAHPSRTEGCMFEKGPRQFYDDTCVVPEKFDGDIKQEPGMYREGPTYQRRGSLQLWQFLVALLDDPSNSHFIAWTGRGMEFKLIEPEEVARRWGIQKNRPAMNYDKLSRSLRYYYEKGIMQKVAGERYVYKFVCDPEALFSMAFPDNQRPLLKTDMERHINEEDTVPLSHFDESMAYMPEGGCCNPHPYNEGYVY
Method in brief: as §1

[11] = biological target: T6, ERF (Homo sapiens, UniProt P50548 1-548); conditions: protein: recombinant; tags: N-terminal GST; dsDNA, one strand shown
T6 sequence: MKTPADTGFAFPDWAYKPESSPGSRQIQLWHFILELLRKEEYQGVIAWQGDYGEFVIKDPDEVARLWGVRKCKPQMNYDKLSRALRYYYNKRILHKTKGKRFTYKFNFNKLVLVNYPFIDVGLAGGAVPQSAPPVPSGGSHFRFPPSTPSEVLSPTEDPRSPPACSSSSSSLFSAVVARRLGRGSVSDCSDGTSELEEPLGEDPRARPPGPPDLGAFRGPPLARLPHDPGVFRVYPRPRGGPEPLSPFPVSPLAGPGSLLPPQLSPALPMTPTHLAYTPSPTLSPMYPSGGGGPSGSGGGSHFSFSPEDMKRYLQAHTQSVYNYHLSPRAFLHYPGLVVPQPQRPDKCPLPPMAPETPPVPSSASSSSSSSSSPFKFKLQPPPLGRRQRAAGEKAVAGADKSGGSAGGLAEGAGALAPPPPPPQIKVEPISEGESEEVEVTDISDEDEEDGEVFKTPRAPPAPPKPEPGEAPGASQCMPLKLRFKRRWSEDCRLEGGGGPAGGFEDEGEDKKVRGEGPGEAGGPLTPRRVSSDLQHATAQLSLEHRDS
Method in brief: as §1

[12] = biological target: T7, ETV3L (Homo sapiens, UniProt Q6ZN32 1-361); conditions: protein: recombinant; tags: N-terminal GST; dsDNA, one strand shown
T7 sequence: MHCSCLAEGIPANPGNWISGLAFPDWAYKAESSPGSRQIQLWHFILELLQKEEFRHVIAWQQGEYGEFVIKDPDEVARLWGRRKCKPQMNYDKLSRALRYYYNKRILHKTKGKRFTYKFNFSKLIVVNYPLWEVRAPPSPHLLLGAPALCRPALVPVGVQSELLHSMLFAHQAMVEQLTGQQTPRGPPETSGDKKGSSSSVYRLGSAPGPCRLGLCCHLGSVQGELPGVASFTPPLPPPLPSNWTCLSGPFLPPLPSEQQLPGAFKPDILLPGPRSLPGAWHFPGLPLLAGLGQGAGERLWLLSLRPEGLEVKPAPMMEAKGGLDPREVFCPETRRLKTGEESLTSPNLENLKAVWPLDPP
Method in brief: as §1

[13] = biological target: T8, ETS2 (Homo sapiens, UniProt P15036 1-469); conditions: protein: recombinant; tags: N-terminal GST; dsDNA, one strand shown
T8 sequence: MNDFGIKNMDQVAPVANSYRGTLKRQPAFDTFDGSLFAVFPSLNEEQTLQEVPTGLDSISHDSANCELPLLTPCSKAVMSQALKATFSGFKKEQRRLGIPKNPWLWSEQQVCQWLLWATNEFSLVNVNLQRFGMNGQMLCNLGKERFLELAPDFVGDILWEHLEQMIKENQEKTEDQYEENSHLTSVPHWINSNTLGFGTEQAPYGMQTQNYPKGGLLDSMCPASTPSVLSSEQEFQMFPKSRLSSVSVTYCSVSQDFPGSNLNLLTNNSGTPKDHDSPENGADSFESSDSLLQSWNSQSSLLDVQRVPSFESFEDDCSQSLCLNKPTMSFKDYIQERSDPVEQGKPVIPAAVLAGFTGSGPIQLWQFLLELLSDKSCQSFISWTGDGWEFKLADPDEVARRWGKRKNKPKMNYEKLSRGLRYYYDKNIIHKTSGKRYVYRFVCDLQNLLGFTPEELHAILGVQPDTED
Method in brief: as §1

[14] = biological target: T9, SPDEF (Homo sapiens, UniProt O95238 1-335); conditions: protein: recombinant; tags: N-terminal GST; dsDNA, one strand shown
T9 sequence: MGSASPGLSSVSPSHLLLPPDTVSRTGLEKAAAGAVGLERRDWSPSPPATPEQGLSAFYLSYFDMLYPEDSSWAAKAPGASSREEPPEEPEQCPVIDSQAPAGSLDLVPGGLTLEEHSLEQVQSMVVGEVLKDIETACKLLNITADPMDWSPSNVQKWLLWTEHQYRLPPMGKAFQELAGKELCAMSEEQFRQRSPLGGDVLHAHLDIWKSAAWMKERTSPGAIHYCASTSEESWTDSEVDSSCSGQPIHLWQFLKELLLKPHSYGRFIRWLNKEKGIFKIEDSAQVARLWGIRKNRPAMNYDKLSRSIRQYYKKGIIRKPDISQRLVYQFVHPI
Method in brief: as §1

[15] = biological target: T10, ETV7 (Homo sapiens, UniProt Q9Y603 1-341); conditions: protein: recombinant; tags: N-terminal GST; dsDNA, one strand shown
T10 sequence: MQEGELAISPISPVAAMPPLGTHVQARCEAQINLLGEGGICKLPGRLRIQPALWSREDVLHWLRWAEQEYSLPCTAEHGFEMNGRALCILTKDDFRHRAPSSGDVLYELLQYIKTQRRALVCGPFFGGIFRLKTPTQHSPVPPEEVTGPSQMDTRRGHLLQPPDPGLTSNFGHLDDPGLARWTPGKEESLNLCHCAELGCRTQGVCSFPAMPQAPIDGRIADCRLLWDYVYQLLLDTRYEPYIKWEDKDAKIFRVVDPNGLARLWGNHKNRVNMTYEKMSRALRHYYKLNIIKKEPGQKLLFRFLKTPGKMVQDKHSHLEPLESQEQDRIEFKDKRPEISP
Method in brief: as §1

[16] = biological target: T11, ELF5 (Homo sapiens, UniProt Q9UKW6-2 1-255); conditions: protein: recombinant; tags: N-terminal GST; dsDNA, one strand shown
T11 sequence: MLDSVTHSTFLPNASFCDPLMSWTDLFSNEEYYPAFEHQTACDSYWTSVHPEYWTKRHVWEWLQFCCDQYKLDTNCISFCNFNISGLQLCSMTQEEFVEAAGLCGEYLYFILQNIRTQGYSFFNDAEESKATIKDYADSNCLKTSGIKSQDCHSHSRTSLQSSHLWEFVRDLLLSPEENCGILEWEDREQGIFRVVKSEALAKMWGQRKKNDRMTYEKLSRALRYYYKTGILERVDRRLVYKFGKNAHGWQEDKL
Method in brief: as §1

[17] = biological target: T12, ETV3 (Homo sapiens, UniProt P41162-2 1-143); conditions: protein: recombinant; tags: N-terminal GST; dsDNA, one strand shown
T12 sequence: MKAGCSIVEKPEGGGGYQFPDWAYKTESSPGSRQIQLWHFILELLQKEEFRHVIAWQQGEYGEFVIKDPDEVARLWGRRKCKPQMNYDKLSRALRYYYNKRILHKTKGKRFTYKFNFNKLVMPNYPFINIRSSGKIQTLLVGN
Method in brief: as §1

[18] = biological target: ETV6 (Homo sapiens, UniProt P41212 1-452); conditions: protein: recombinant; tags: N-terminal GST; dsDNA, one strand shown
Chain of ETV6 (P41212 whole entry): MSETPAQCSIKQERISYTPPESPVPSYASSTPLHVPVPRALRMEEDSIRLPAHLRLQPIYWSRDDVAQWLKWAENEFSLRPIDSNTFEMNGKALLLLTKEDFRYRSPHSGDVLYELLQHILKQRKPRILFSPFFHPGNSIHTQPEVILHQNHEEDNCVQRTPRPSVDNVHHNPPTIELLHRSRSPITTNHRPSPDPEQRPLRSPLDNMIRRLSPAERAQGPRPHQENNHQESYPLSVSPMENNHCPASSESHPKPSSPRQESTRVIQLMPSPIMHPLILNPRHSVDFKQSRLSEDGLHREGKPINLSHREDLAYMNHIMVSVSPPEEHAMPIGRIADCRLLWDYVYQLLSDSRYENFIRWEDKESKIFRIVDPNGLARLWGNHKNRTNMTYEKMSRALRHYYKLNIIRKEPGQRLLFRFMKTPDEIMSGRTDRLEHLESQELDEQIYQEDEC
Method in brief: as §1

ATCTCA
binding signal [1]: 1.16 fold enrichment (6-mer frequency, TF over GST control)
binding signal [2]: 1.18 fold enrichment (6-mer frequency, TF over GST control)
binding signal [3]: 1.19 fold enrichment (6-mer frequency, TF over GST control)
binding signal [4]: 1.14 fold enrichment (6-mer frequency, TF over GST control)
binding signal [5]: 1.18 fold enrichment (6-mer frequency, TF over GST control)
binding signal [6]: 1.14 fold enrichment (6-mer frequency, TF over GST control)
binding signal [7]: 1.23 fold enrichment (6-mer frequency, TF over GST control)
binding signal [8]: 1.22 fold enrichment (6-mer frequency, TF over GST control)
binding signal [9]: 1.51 fold enrichment (6-mer frequency, TF over GST control)
binding signal [10]: 1.16 fold enrichment (6-mer frequency, TF over GST control)
binding signal [11]: 1.07 fold enrichment (6-mer frequency, TF over GST control)
binding signal [12]: 1.13 fold enrichment (6-mer frequency, TF over GST control)
binding signal [13]: 1.14 fold enrichment (6-mer frequency, TF over GST control)
binding signal [14]: 1.07 fold enrichment (6-mer frequency, TF over GST control)
binding signal [15]: 1.15 fold enrichment (6-mer frequency, TF over GST control)
binding signal [16]: 1.09 fold enrichment (6-mer frequency, TF over GST control)
binding signal [17]: 1.13 fold enrichment (6-mer frequency, TF over GST control)
binding signal [18]: 1.11 fold enrichment (6-mer frequency, TF over GST control)
